Bioassay records as filed in PubChem BioAssay.
DTT redox prof – compounds producing H2O2 with reducing agent – biochemical, NIH compound library profiling, artefact control for MLSCN library redox annotation, primary screen | 200,000 tested, 0.03% active | activation, % at 10 µM | DTT-dependent redox cycling H2O2, phenol red/HRP absorbance; 100% = 100 µM peroxide control, 0% = buffer | AID 878, 2007;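 active means activation of at least 50% relative to the plate's high and low controls in the primary single-dose screen; inactive means activation below 50%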;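 further: compound incubated with DTT at 0.8 mM final as the reducing agent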
S1P3 antagonist – S1P3 receptor antagonists, primary screen, cell-based | Sphingosine 1-phosphate receptor 3 (Homo sapiens), Q99500 | CHO S1P3 NFAT-BLA reporter, FRET fluorescence, antagonist mode | inhibition, % at 4.98 µM | 170,000 tested, 0.27% active;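 active means inhibition above the plate cutoff, the mean inhibition of test wells on that plate plus 3 SD, cut at about 28% in these data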;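 further: cells challenged with S1P at its EC80 of 0.8 µM; blue over green emission ratio from cleaved BLA substrate after 4 h stimulation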
SUMO HTRF inh – inhibitors of in vitro SUMOylation cascade, primary screen, biochemical, HTRF, uHTS; SUMO-conjugating enzyme UBC9 (Homo sapiens), P63279; HTRF SUMOylation assay, SAE1/SAE2 + UBC9; inhibition, % at 35 µM; 290,000 tested, 0.36% active; in the data active means inhibition above about 50%, passing the limit was not always enough
Target sequence (P63279 whole entry, looked up): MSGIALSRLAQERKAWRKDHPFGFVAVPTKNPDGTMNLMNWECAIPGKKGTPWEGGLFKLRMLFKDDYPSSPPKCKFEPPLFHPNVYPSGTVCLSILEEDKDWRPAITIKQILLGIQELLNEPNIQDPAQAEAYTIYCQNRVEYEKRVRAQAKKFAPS
S1P4 agonist – S1P4 receptor agonists, primary screen, cell-based. AID 1509, 2009. activation, % at 4.98 µM. S1P4-expressing cell line, agonist reporter assay. 220,000 tested, 0.35% active. Sphingosine 1-phosphate receptor 4 (Homo sapiens), O95977; in the data active means activation above about 11%
Target sequence (O95977 whole entry, looked up): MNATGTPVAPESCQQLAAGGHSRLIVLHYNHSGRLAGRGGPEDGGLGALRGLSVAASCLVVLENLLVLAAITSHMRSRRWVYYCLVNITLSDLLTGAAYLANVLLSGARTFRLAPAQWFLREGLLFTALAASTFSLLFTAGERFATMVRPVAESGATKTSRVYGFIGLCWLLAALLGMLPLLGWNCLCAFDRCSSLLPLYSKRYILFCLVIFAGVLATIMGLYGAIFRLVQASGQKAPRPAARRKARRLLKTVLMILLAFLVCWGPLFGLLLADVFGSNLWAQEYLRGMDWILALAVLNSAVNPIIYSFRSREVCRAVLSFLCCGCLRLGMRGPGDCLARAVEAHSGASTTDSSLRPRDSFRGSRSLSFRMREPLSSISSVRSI
p97 ATPase inh – inhibitors of human p97 ATPase, primary screen, biochemical | Transitional endoplasmic reticulum ATPase (Homo sapiens), P55072 | recombinant p97 ATPase, Kinase-Glo ATP luminescence, 3 h | inhibition, % at 8 µM | 220,000 tested, 0.42% active | AID 1481, 2009; in the data active means inhibition above about 15%
S1P4 antagonist – S1P4 receptor antagonists, primary screen, cell-based; S1P4-expressing cells, antagonist mode, reporter read-out; AID 1510, 2009; 220,000 tested, 0.26% active; inhibition, % at 4.98 µM; Sphingosine 1-phosphate receptor 4 (Homo sapiens), O95977; in the data active means inhibition above about 29%
p97 inh conf – p97 ATPase inhibitors, retest, confirmation, biochemical | shares compounds with p97 ATPase inh | recombinant p97 ATPase, Kinase-Glo ATP luminescence | inhibition, % at 8 µM | 760 tested, 44% active | AID 1517, 2009;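 active means percent inhibition of p97 ATPase above a set limit, the primary screen's mean plus 3 SD, cut at about 15% in these data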
S1P4 agonist cf – S1P4 receptor agonists, retest, confirmation, cell-based, high throughput; shares compounds with S1P4 agonist; S1P4 agonist cell-based reporter assay; activation, % at 4.98 µM; 740 tested, 7% active; in the data active means activation above about 12%
S1P1 agonist – S1P1 receptor agonists, human, counter-screen for S1P4 agonist project, cell-based. AID 1563, 2009. S1P1 agonist cell-based assay, activation. 740 tested, 4% active. activation, % at 4.98 µM. shares compounds with S1P4 agonist; in the data active means activation above about 21%
S1P4 antag cf – S1P4 receptor antagonists, human, confirmation, cell-based; inhibition, % at 4.98 µM; shares compounds with S1P4 antagonist; 520 tested, 71% active; AID 1524, 2009; S1P4-expressing cell line, antagonist mode, reporter read-out; in the data active means inhibition above about 30%
S1P1 antagonist – S1P1 receptor antagonists, human, counter-screen for S1P4 antagonist project, cell-based. inhibition, % at 4.98 µM. AID 1564, 2009. 520 tested, 37% active. cell-based S1P1 antagonist counterscreen, inhibition. shares compounds with S1P4 antagonist; in the data active means inhibition above about 40%;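 further: receptor stimulated with S1P near its EC80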
Numbers stand for hits. Sampled rows, rich in hits. Any-hit rate of the full collection: about 1.1%.

How did CC1=Nc2ccccc2/C1=C/c1c(N)n2c(S(=O)(=O)C(C)C)nsc2nc1=O do in these assays?
DTT redox prof: inactive; S1P3 antagonist: inactive; SUMO HTRF inh: inactive; S1P4 agonist: inactive; p97 ATPase inh: 22; S1P4 antagonist: inactive; p97 inh conf: 36

How did O=C(CCCn1c(=O)oc2ccccc21)NC1CCCCCC1 do in these assays?
DTT redox prof: inactive; S1P3 antagonist: inactive; SUMO HTRF inh: inactive; S1P4 agonist: inactive; p97 ATPase inh: inactive; S1P4 antagonist: inactive

Results for Cc1c(O)ccc(C(=O)CN2CCN(Cc3ccc4c(c3)OCO4)CC2)c1O ?
DTT redox prof: inactive; S1P3 antagonist: inactive; SUMO HTRF inh: inactive; S1P4 agonist: inactive; p97 ATPase inh: 16; S1P4 antagonist: inactive; p97 inh conf: inactive

What do the screens show for `N#Cc1c(NC(=O)c2ccc(Br)o2)n(-c2ccccc2)c2nc3ccccc3nc12`?
S1P3 antagonist: inactive; SUMO HTRF inh: 95; S1P4 agonist: inactive; p97 ATPase inh: 47; S1P4 antagonist: inactive; p97 inh conf: 41

How did CCn1c(/C=C/Nc2ccccc2)[n+](CC)c2cc(Cl)c(Cl)cc21 do in these assays?
DTT redox prof: inactive; S1P3 antagonist: inactive; SUMO HTRF inh: inactive; S1P4 agonist: inactive; p97 ATPase inh: inactive; S1P4 antagonist: inactive

What do the screens show for `CCOC(=O)c1[nH]c2ccc(Br)cc2c1NC(=O)CCN1CCCCC1`?
DTT redox prof: inactive; S1P3 antagonist: inactive; SUMO HTRF inh: inactive; S1P4 agonist: inactive; p97 ATPase inh: 22; S1P4 antagonist: inactive; p97 inh conf: inactive

What do the screens show for `Cn1c(SCC(=O)N2CCOCC2)nc2c(c1=O)SCC2`?
SUMO HTRF inh: inactive

What do the screens show for `S=C1Cc2ccccc2N1`?
S1P3 antagonist: inactive; SUMO HTRF inh: 60; S1P4 agonist: inactive; p97 ATPase inh: 32; S1P4 antagonist: 35; p97 inh conf: 67; S1P4 antag cf: 110; S1P1 antagonist: 44

Results for O=[N+]([O-])c1cc(S(=O)(=O)C(F)(F)F)ccc1Sc1nc2ccccc2[nH]1 ?
DTT redox prof: inactive; SUMO HTRF inh: inactive; S1P4 agonist: inactive; p97 ATPase inh: 20; S1P4 antagonist: 33; p97 inh conf: 29; S1P4 antag cf: 110; S1P1 antagonist: inactive

How did CC(C)Cc1ccc(C(C)C(N)=NCCc2ccccc2)cc1 (configuration not stated) do in these assays?
SUMO HTRF inh: inactive

Results for Cc1ccc(OCC(=O)N/N=C2\CC(=O)CC(C)(C)C2)c(Br)c1 ?
SUMO HTRF inh: inactive

Results for Cc1c(/C=N/Nc2nc3ccccc3[nH]2)c2ccccc2n1C ?
S1P3 antagonist: inactive; SUMO HTRF inh: inactive; S1P4 agonist: inactive; p97 ATPase inh: 24; S1P4 antagonist: 32; p97 inh conf: 17; S1P4 antag cf: 108; S1P1 antagonist: 52

Results for CC(C)OC(=O)CSc1n[nH]c(-c2cccnc2)n1 ?
DTT redox prof: inactive; S1P3 antagonist: inactive; SUMO HTRF inh: inactive; S1P4 agonist: inactive; p97 ATPase inh: 15; S1P4 antagonist: inactive; p97 inh conf: inactive

What do the screens show for `CCOC(=O)CNc1ccc(C(=O)OCC)cc1[N+](=O)[O-]`?
DTT redox prof: inactive; S1P3 antagonist: inactive; SUMO HTRF inh: inactive; S1P4 agonist: inactive; p97 ATPase inh: inactive; S1P4 antagonist: inactive

Results for c1coc(-c2nc(-c3ccco3)c(-c3ccco3)nc2-c2ccco2)c1 ?
DTT redox prof: inactive; SUMO HTRF inh: inconclusive; S1P4 agonist: inactive; p97 ATPase inh: 40; S1P4 antagonist: inactive; p97 inh conf: inactive

What do the screens show for `O=S1(=O)Nc2c(ccc3cccnc23)-c2ccccc21`?
DTT redox prof: inactive; S1P3 antagonist: inactive; SUMO HTRF inh: inactive; S1P4 agonist: inactive; p97 ATPase inh: 23; S1P4 antagonist: 50; p97 inh conf: 32; S1P4 antag cf: 95; S1P1 antagonist: 89

How did CCNC(=O)Oc1ccc[nH]c1=O do in these assays?
S1P3 antagonist: inactive; SUMO HTRF inh: 88; S1P4 agonist: inactive; p97 ATPase inh: 17; S1P4 antagonist: inactive; p97 inh conf: inactive

Results for CC(C)OCCCN1CN(S(=O)(=O)c2cccc(Cl)c2)c2nc3ccccc3nc21 ?
DTT redox prof: inactive; SUMO HTRF inh: inactive; S1P4 agonist: inactive; p97 ATPase inh: inactive; S1P4 antagonist: inactive

How did COc1ccc(CCNC(=O)c2ccccc2NC(=O)c2ccco2)cc1OC do in these assays?
DTT redox prof: inactive; S1P3 antagonist: inactive; SUMO HTRF inh: inactive; S1P4 agonist: inactive; p97 ATPase inh: inactive; S1P4 antagonist: 30; S1P4 antag cf: inactive; S1P1 antagonist: inactive

Results for CS(=O)(=O)c1sc(C#N)c2c1C(=O)CC(c1ccccc1)C2 (configuration not stated) ?
S1P3 antagonist: inactive; SUMO HTRF inh: inactive; S1P4 agonist: inactive; p97 ATPase inh: 25; S1P4 antagonist: inactive; p97 inh conf: 22

How did CCCOc1ccc(/C(O)=C2\C(=O)C(=O)N(CCCN(C)C)C23C(=O)N(C)c2ccccc23)cc1 (configuration not stated) do in these assays?
S1P3 antagonist: inactive; SUMO HTRF inh: inactive

Results for CCCC(=O)N1N=C(c2ccccc2)CC1c1cn(C)c2ccccc12 (configuration not stated) ?
DTT redox prof: inactive; S1P3 antagonist: inactive; SUMO HTRF inh: inactive; S1P4 agonist: inactive; p97 ATPase inh: inactive; S1P4 antagonist: inactive
